# Inconclusive results are not listed. The source made the active and inactive calls.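 Rule for the calls, unless noted: active = normalized viability below 100% at a tested concentration; inactive = the rest.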
# What was measured:
# [1] = growth inhibition of DIPG glioma cells, dose response, cell-based, SU-DIPG-XVII, MIPE5.0, CellTiter-Glo, qHTS (AID 1347060; cut-off not given, nearly all actives have AC50 up to about 26 µM;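 for AC50: cells exposed to compound for 48 hours before viability readout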); conditions: SU-DIPG-XVII viability, CellTiter-Glo ATP luminescence
# [2] = growth inhibition of DIPG glioma cells, dose response, cell-based, SU-DIPG-XIII, MIPE4.0, CellTiter-Glo, qHTS (AID 1347061; cut-off not given, nearly all actives have AC50 up to about 37 µM;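 note: cells exposed to compound for 48 hours before readout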); conditions: SU-DIPG-XIII viability, CellTiter-Glo ATP luminescence
# [3] = growth inhibition of DIPG glioma cells, dose response, cell-based, JHH-DIPG-1, MIPE4.0, CellTiter-Glo, qHTS (AID 1347062; cut-off not given, nearly all actives have AC50 up to about 27 µM;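 for AC50: cells exposed to compound for two days before readout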); conditions: JHH-DIPG-1 viability, CellTiter-Glo ATP luminescence
# [4] = growth inhibition of DIPG glioma cells, dose response, cell-based, SU-DIPG-IV, MIPE4.0, CellTiter-Glo, qHTS (AID 1347063; cut-off not given, nearly all actives have AC50 up to about 30 µM;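 note: compound exposure lasted 48 hours before the viability readout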); conditions: SU-DIPG-IV viability, CellTiter-Glo ATP luminescence
# [5] = growth inhibition of DIPG glioma cells, dose response, cell-based, SU-DIPG-XIII, MIPE5.0, CellTiter-Glo, qHTS (AID 1347064; cut-off not given, nearly all actives have AC50 up to about 23 µM;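 for AC50: cells exposed to compound for 48 hours before the viability read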); conditions: SU-DIPG-XIII viability, CellTiter-Glo ATP luminescence
# [6] = viability loss in pontine glioma line – cell-based, SU-DIPG-XXV, MIPE5.0, CellTiter-Glo, qHTS, dose response (AID 1347065; cut-off not given, nearly all actives have AC50 up to about 26 µM;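 note: cells exposed to compound for 48 hours before ATP readout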); conditions: CellTiter-Glo ATP luminescence
# [7] = SU-DIPG-VI glioma cell viability, MIPE4.0 library, CellTiter-Glo luminescence, qHTS (AID 1347066; cut-off not given, nearly all actives have AC50 up to about 30 µM;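 note: cells exposed to compound for 48 hours before readout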); conditions: CellTiter-Glo ATP luminescence
# [8] = JHH-DIPG-1 glioma cell viability, MIPE5.0 library, CellTiter-Glo luminescence, qHTS (AID 1347067; cut-off not given, nearly all actives have AC50 up to about 26 µM;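 note: cells exposed to compound for 48 hours before readout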); conditions: JHH-DIPG-1 glioma viability, CellTiter-Glo ATP luminescence
# [9] = modifiers of HSF1 nuclear foci, imaging, Selleck Cancer Library (AID 1347162; in the data active = plate-normalised HSF1 focus index below about 0.46); conditions: human cells, at 10 µM; SSMD: measured here: HSF1 foci SSMD mean; cell count: measured here: cell number; plate-normalised HSF1 focus index: stronger effect = lower value
# [10] = SU-DIPG-XXV glioma cell viability, MIPE5.0 library, qHTS (AID 1347068; cut-off not given, nearly all actives have IC50 up to about 30 µM;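 for IC50: cells exposed to compound for 48 hours before viability readout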)
# [11] = sensitizers of A549 cells to miR-34 induction, primary screen, imaging, A549 dox-inducible miR-34, nuclei and caspase counts (AID 1347080;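 active = compounds whose cell count with miR-34 switched on is under 0.7 times the count with it off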); conditions: A549 miR-34 inducible, Hoechst nuclei count, 48 h
# [12] = survival rescue of mitochondrial mutant cells in low glucose, primary screen, MELAS cybrids, Rieske KO mouse fibroblasts, CellTiter-Glo (AID 1508586;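 active = mean z-score across replicates of 1.96 or higher in either the MELAS or the Rieske mutant cell line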;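 note: z relative to plate mean and SD of compound and empty wells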)
# [13] = ovarian cancer cell viability with rucaparib, profiling panel, oncology-focused library, rucaparib conditional (AID 1508598); conditions: patient-derived ovarian cancer cells, CellTiter-Glo viability, 144 h, stronger effect = lower value
# [14] = stronger effect = lower value, cell number ratio, induced over uninduced
# [15] = measured here: relative caspase fold change +Dox/-Dox
# [16] = measured here: total cells with miR-34 induction, stronger effect = lower value
# [17] = measured here: total cells without miR-34 induction
# [18] = MELAS cybrid survival, CellTiter-Glo 48 h, stronger effect = higher value
# [19] = Rieske KO mouse fibroblast survival, CellTiter-Glo 72 h
smiles,measurement,setting,value
C[C@@H]1CCN(C(=O)CC#N)C[C@@H]1N(C)c1ncnc2[nH]ccc12,outcome,[1],inactive
same,outcome,[2],inactive
same,outcome,[3],inactive
same,outcome,[4],inactive
same,outcome,[5],inactive
same,outcome,[6],inactive
same,outcome,[7],inactive
same,outcome,[8],inactive
same,SSMD,[9],3.28
same,cell count,[9],7280
same,plate-normalised HSF1 focus index,[9],1.17 (inactive)
COc1cc2ncnc(Nc3ccc(F)c(Cl)c3)c2cc1NC(=O)/C=C/CN1CCCCC1,AC50,[1],14.8 µM (active)
same,outcome,[2],inactive
same,AC50,[3],18.7 µM (active)
same,AC50,[4],20.9 µM (active)
same,AC50,[5],18.6 µM (active)
same,AC50,[6],9.34 µM (active)
same,AC50,[7],20.9 µM (active)
same,IC50,[10],10.5 µM (active)
same,SSMD,[9],1.69
same,cell count,[9],6970
same,plate-normalised HSF1 focus index,[9],1.09 (inactive)
O=C(c1cncc(Br)c1)N1CCC(N2CCCC2)CC1,outcome,[1],inactive
same,outcome,[2],inactive
same,outcome,[3],inactive
same,outcome,[4],inactive
same,outcome,[5],inactive
same,outcome,[6],inactive
same,AC50,[8],13.2 µM (active)
same,outcome,[10],inactive
same,fold change,[11]; [14],0.889 (inactive)
same,fold change,[11]; [15],0.588
same,cell count,[11]; [16],7820
same,cell count,[11]; [17],8800
same,z-score,[12]; [18],-0.503 (inactive)
same,z-score,[12]; [19],-0.908
NC(=O)Nc1cc(-c2ccc(CN3CCOCC3)cc2)sc1C(N)=O,AC50,[1],1.32 µM (active)
same,AC50,[2],18.7 µM (active)
same,AC50,[3],20.9 µM (active)
same,AC50,[4],16.6 µM (active)
same,AC50,[5],13.2 µM (active)
same,AC50,[6],0.934 µM (active)
same,AC50,[8],5.25 µM (active)
same,IC50,[10],2.95 µM (active)
CC[C@H]1OC(=O)[C@H](C)C(=O)[C@H](C)[C@@H](O[C@H]2O[C@H](C)C[C@H](N(C)C)[C@H]2O)[C@](C)(OC)C[C@@H](C)C(=O)[C@H](C)[C@H]2N(CCCCn3cnc(-c4cccnc4)c3)C(=O)O[C@]12C,AC50,[1],26.3 µM (active)
same,outcome,[2],inactive
same,outcome,[3],inactive
same,outcome,[4],inactive
same,outcome,[5],inactive
same,outcome,[6],inactive
same,outcome,[8],inactive
Nc1ccc(C(=O)Nc2cccc(-c3nc(N4CCOCC4)c4oc5ncccc5c4n3)c2)cn1,AC50,[1],4.68 µM (active)
same,AC50,[2],18.7 µM (active)
same,AC50,[3],16.6 µM (active)
same,AC50,[4],16.6 µM (active)
same,AC50,[5],8.33 µM (active)
same,AC50,[6],2.09 µM (active)
same,AC50,[7],11.8 µM (active)
same,AC50,[8],8.33 µM (active)
same,fold change,[11]; [14],1.02 (inactive)
same,fold change,[11]; [15],0.903
same,cell count,[11]; [16],2410
same,cell count,[11]; [17],2370
same,SSMD,[9],-0.394
same,cell count,[9],6980
same,plate-normalised HSF1 focus index,[9],0.989 (inactive)
same,z-score,[12]; [18],3.1 (active)
same,z-score,[12]; [19],-2.85
same,viability,"[13]; at 0.000305 µM, OCI-C5x cells, with rucaparib 10 µM, 100% = cells with rucaparib alone",106% (inactive)
same,viability,"[13]; at 0.000305 µM, OCI-C5x cells, without rucaparib",111% (inactive)
same,viability,"[13]; at 0.000305 µM, OCI-P5x cells, with rucaparib 20 µM, 100% = cells with rucaparib alone",83.5% (active)
same,viability,"[13]; at 0.000305 µM, OCI-P5x cells, without rucaparib",86.3% (active)
same,viability,"[13]; at 0.00122 µM, OCI-C5x cells, with rucaparib 10 µM, 100% = cells with rucaparib alone",106% (inactive)
same,viability,"[13]; at 0.00122 µM, OCI-C5x cells, without rucaparib",107% (inactive)
same,viability,"[13]; at 0.00122 µM, OCI-P5x cells, with rucaparib 20 µM, 100% = cells with rucaparib alone",68.8% (active)
same,viability,"[13]; at 0.00122 µM, OCI-P5x cells, without rucaparib",85.2% (active)
same,viability,"[13]; at 0.00488 µM, OCI-C5x cells, with rucaparib 10 µM, 100% = cells with rucaparib alone",105% (inactive)
same,viability,"[13]; at 0.00488 µM, OCI-C5x cells, without rucaparib",108% (inactive)
same,viability,"[13]; at 0.00488 µM, OCI-P5x cells, with rucaparib 20 µM, 100% = cells with rucaparib alone",71.1% (active)
same,viability,"[13]; at 0.00488 µM, OCI-P5x cells, without rucaparib",81% (active)
same,viability,"[13]; at 0.0195 µM, OCI-C5x cells, with rucaparib 10 µM, 100% = cells with rucaparib alone",115% (inactive)
same,viability,"[13]; at 0.0195 µM, OCI-C5x cells, without rucaparib",112% (inactive)
same,viability,"[13]; at 0.0195 µM, OCI-P5x cells, with rucaparib 20 µM, 100% = cells with rucaparib alone",56.8% (active)
same,viability,"[13]; at 0.0195 µM, OCI-P5x cells, without rucaparib",74.2% (active)
same,viability,"[13]; at 0.0781 µM, OCI-C5x cells, with rucaparib 10 µM, 100% = cells with rucaparib alone",122% (inactive)
same,viability,"[13]; at 0.0781 µM, OCI-C5x cells, without rucaparib",117% (inactive)
same,viability,"[13]; at 0.0781 µM, OCI-P5x cells, with rucaparib 20 µM, 100% = cells with rucaparib alone",114% (inactive)
same,viability,"[13]; at 0.0781 µM, OCI-P5x cells, without rucaparib",117% (inactive)
same,viability,"[13]; at 0.313 µM, OCI-C5x cells, with rucaparib 10 µM, 100% = cells with rucaparib alone",147% (inactive)
same,viability,"[13]; at 0.313 µM, OCI-C5x cells, without rucaparib",131% (inactive)
same,viability,"[13]; at 0.313 µM, OCI-P5x cells, with rucaparib 20 µM, 100% = cells with rucaparib alone",109% (inactive)
same,viability,"[13]; at 0.313 µM, OCI-P5x cells, without rucaparib",119% (inactive)
same,viability,"[13]; at 1.25 µM, OCI-C5x cells, with rucaparib 10 µM, 100% = cells with rucaparib alone",150% (inactive)
same,viability,"[13]; at 1.25 µM, OCI-C5x cells, without rucaparib",151% (inactive)
same,viability,"[13]; at 1.25 µM, OCI-P5x cells, with rucaparib 20 µM, 100% = cells with rucaparib alone",111% (inactive)
same,viability,"[13]; at 1.25 µM, OCI-P5x cells, without rucaparib",107% (inactive)
same,viability,"[13]; at 5 µM, OCI-C5x cells, with rucaparib 10 µM, 100% = cells with rucaparib alone",178% (inactive)
same,viability,"[13]; at 5 µM, OCI-C5x cells, without rucaparib",138% (inactive)
same,viability,"[13]; at 5 µM, OCI-P5x cells, with rucaparib 20 µM, 100% = cells with rucaparib alone",80% (active)
same,viability,"[13]; at 5 µM, OCI-P5x cells, without rucaparib",78.9% (active)
